Test results: PubChem BioAssay (EPA / NIEHS)
Activity calls are given as the source filed them. The calls were made as follows: active = hit-call score of the fitted dose curve at least 0.9, where 1 is the maximum; inactive = score below 0.9.

Tests used:
[1] = read-out: Transforming growth factor beta 1 (TGFb1), TGFB1 (gene 7040); experiment: BSK_KF3CT_TGFb1: BioMAP Diversity Plus: KF3CT Assay for Transforming growth factor beta 1 (TGFb1) Biomarker Activity (AID 2283072); settings: primary human keratinocytes with fibroblasts; actives raise or lower the signal
Summary of the method: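 Read-out: ELISA for TGF-b1 in keratinocyte/foreskin fibroblast human skin co-culture, 24 h after dosing; bidirectional curve fit vs DMSO baseline; gain or loss of signal scored.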

[2] = read-out: C-C motif chemokine 2 (Homo sapiens) (UniProt P13500); experiment: BSK_KF3CT_MCP1: BioMAP Diversity Plus: KF3CT Assay for Monocyte Chemoattractant Protein 1 (MCP1/CCL2) Biomarker Activity (AID 2283073); settings: primary human keratinocytes with fibroblasts; actives raise or lower the signal
Summary of the method: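 Biomarker MCP-1 is measured by ELISA in primary human keratinocytes co-cultured with foreskin fibroblasts, 24 h after chemical treatment; DMSO serves as the negative control and activity baseline.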

[3] = read-out: Matrix Metallopeptidase 9 (MMP9), MMP9 (gene 4318); experiment: BSK_KF3CT_MMP9: BioMAP Diversity Plus: KF3CT Assay for Matrix Metallopeptidase 9 (MMP9) Biomarker Activity (AID 2283074); settings: primary human keratinocytes with fibroblasts; actives raise or lower the signal;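 as to AC50: MMP9 protein level quantified by ELISA in the co-culture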
Summary of the method: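 Values come from bidirectional fitting relative to DMSO of MMP-9 levels, which were measured by ELISA. Measurements were taken 24 h after chemical dosing of a keratinocyte and foreskin fibroblast co-culture.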

[4] = read-out: urokinase plasminogen activator (uPA), PLAU (gene 5328); experiment: BSK_KF3CT_uPA: BioMAP Diversity Plus: KF3CT Assay for urokinase plasminogen activator (uPA) Biomarker Activity (AID 2283075); settings: primary human keratinocytes with fibroblasts; actives raise or lower the signal
Summary of the method: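 Values derive from bidirectional fitting against DMSO controls. Keratinocyte/foreskin fibroblast co-cultures received chemical; 24 h later uPA was detected by ELISA, with SRB total-protein staining in parallel wells for overt cytotoxicity.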

[5] = read-out: CD40, CD40 (gene 958); experiment: BSK_LPS_CD40: BioMAP Diversity Plus: LPS Assay for CD40 Biomarker Activity (AID 2283076); settings: primary human HUVEC with PBMC; actives raise or lower the signal
Summary of the method: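 Using a multiplexed primary human co-culture (umbilical vein endothelium plus PBMC), CD40 was read by ELISA 24 h after dosing, with cytotoxicity tracked by sulforhodamine B staining of parallel cultures and activity fitted bidirectionally versus DMSO.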

[6] = read-out: E-selectin (Homo sapiens) (UniProt P16581); experiment: BSK_LPS_Eselectin: BioMAP Diversity Plus: LPS Assay for Eselectin Biomarker Activity (AID 2283077); settings: primary human HUVEC with PBMC; actives raise or lower the signal
Summary of the method: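 Dose chemical onto LPS-driven HUVEC/PBMC co-culture; after 24 h, run ELISA for E-selectin; fit up- and down-going responses relative to DMSO control.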

[7] = read-out: Interleukin-8 (IL8), CXCL8 (gene 3576); experiment: BSK_LPS_IL8: BioMAP Diversity Plus: LPS Assay for Interleukin-8 (IL8) Biomarker Activity (AID 2283078); settings: primary human HUVEC with PBMC; actives raise or lower the signal
Summary of the method: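 In this LPS system, chemical-treated human umbilical vein endothelium/PBMC co-cultures were harvested at 24 h for IL-8 ELISA.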

[8] = BSK_LPS_SRB: Viability Assessment in the BioMAP Diversity Plus: LPS Assay (AID 2283079); settings: primary human HUVEC with PBMC;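 also: total protein by sulforhodamine B absorbance as a cytotoxicity measure; measured one day after compound addition; fitted in both directions against DMSO so loss or gain of signal counts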
Summary of the method: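 Cytotoxicity endpoint in human endothelial–PBMC co-culture: 24 h exposure, then SRB (0.1%) staining, 560 nm read.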

[9] = read-out: Interleukin-1 alpha (IL1a), IL1A (gene 3552); experiment: BSK_LPS_IL1a: BioMAP Diversity Plus: LPS Assay for Interleukin-1 alpha (IL1a) Biomarker Activity (AID 2283080); settings: primary human HUVEC with PBMC; actives raise or lower the signal
Summary of the method: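 Primary human HUVEC and PBMC co-culture stimulated with LPS is dosed and harvested at 24 h. Both increases and decreases in ELISA-measured IL-1a are scored relative to DMSO.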

[10] = read-out: Monocyte Chemoattractant Protein-1 (MCP1), CCL2 (gene 6347); experiment: BSK_LPS_MCP1: BioMAP Diversity Plus: LPS Assay for Monocyte Chemoattractant Protein-1 (MCP1) Biomarker Activity (AID 2283081); settings: primary human HUVEC with PBMC; actives raise or lower the signal;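 as to AC50: secreted MCP-1 protein quantified by ELISA in culture supernatant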
Summary of the method: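 Values derive from bidirectional fitting against DMSO of ELISA-measured MCP-1 in a human primary endothelial and mononuclear cell co-culture, 24 h after chemical addition under LPS activation.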

[11] = read-out: Macrophage colony-stimulating factor (MCSF), CSF1 (gene 1435); experiment: BSK_LPS_MCSF: BioMAP Diversity Plus: LPS Assay for Macrophage colony-stimulating factor (MCSF) Biomarker Activity (AID 2283083); settings: primary human HUVEC with PBMC; actives raise or lower the signal
Summary of the method: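 Bidirectional fit versus DMSO of ELISA-measured M-CSF in co-cultured human umbilical vein endothelial cells and PBMC, sampled 24 h after dosing.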

[12] = read-out: Tissue Factor, F3 (gene 2152); experiment: BSK_LPS_TissueFactor: BioMAP Diversity Plus: LPS Assay for Tissue Factor Biomarker Activity (AID 2283084); settings: primary human HUVEC with PBMC; actives raise or lower the signal
Summary of the method: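 Read-out: CD142 ELISA, 24 h. System: LPS-driven human endothelial/PBMC co-culture. Analysis: up- or down-signal fitted against DMSO.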

[13] = read-out: Tumor necrosis factor (Homo sapiens) (UniProt P01375); experiment: BSK_LPS_TNFa: BioMAP Diversity Plus: LPS Assay for Tumour Necrosis Factor alpha (TNFa) Biomarker Activity (AID 2283085); settings: primary human HUVEC with PBMC; actives raise or lower the signal;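 as to AC50: TNFa protein level quantified by ELISA in the co-culture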
Summary of the method: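 HUVEC/PBMC co-culture, LPS-stimulated; 24 h post-dose; TNFa by ELISA; gain or loss of signal fitted bidirectionally vs DMSO baseline.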

[14] = read-out: Vascular cell adhesion molecule 1 (VCAM1), VCAM1 (gene 7412); experiment: BSK_LPS_VCAM1: BioMAP Diversity Plus: LPS Assay for Vascular cell adhesion molecule 1 (VCAM1) Biomarker Activity (AID 2283086); settings: primary human HUVEC with PBMC; actives raise or lower the signal
Summary of the method: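 ELISA read-out of VCAM-1 at 24 h post-dosing in an LPS-driven HUVEC/PBMC primary human co-culture; gain or loss of signal fitted bidirectionally against DMSO baseline. Cytotoxicity tracked in parallel cultures by SRB total-protein staining.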

[15] = read-out: CD38, CD38 (gene 952); experiment: BSK_SAg_CD38: BioMAP Diversity Plus: SAg Assay for CD38 Biomarker Activity (AID 2283087); settings: primary human HUVEC with PBMC; actives raise or lower the signal
Summary of the method: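 Measures CD38 on a human endothelial/PBMC co-culture driven by SEB and TSST-1, 24 h after compound exposure, using ELISA with fluorescence detection; DMSO defines baseline for bidirectional curve fitting.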

[16] = read-out: CD40, CD40 (gene 958); experiment: BSK_SAg_CD40: BioMAP Diversity Plus: SAg Assay for CD40 Biomarker Activity (AID 2283088); settings: primary human HUVEC with PBMC; actives raise or lower the signal
Summary of the method: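 Endpoint derived by fitting increases or decreases versus DMSO controls. CD40 is detected by fluorescence ELISA in a human vascular co-culture of endothelium and PBMC at 24 h.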

[17] = read-out: CD69, CD69 (gene 969); experiment: BSK_SAg_CD69: BioMAP Diversity Plus: SAg Assay for CD69 Biomarker Activity (AID 2283089); settings: primary human HUVEC with PBMC; actives raise or lower the signal;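 as to AC50: cell surface CD69 protein quantified by ELISA with fluorescence detection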
Summary of the method: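 Endothelial/PBMC co-culture; chemical added; 24 h incubation; CD69 ELISA with fluorescence detection; bidirectional fit vs DMSO.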

[18] = read-out: Monocyte Chemoattractant Protein-1 (MCP1), CCL2 (gene 6347); experiment: BSK_SAg_MCP1: BioMAP Diversity Plus: SAg Assay for Monocyte Chemoattractant Protein-1 (MCP1) Biomarker Activity (AID 2283090); settings: primary human HUVEC with PBMC; actives raise or lower the signal
Summary of the method: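 Values derive from bidirectional fitting of ELISA-measured MCP1 against DMSO controls. Readings were taken 24 h after dosing human vascular endothelial cells co-cultured with peripheral blood mononuclear cells under superantigen stimulation.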

[19] = read-out: E-selectin (Homo sapiens) (UniProt P16581); experiment: BSK_SAg_Eselectin: BioMAP Diversity Plus: SAg Assay for Eselectin Biomarker Activity (AID 2283091); settings: primary human HUVEC with PBMC; actives raise or lower the signal
Summary of the method: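 Endpoint values derive from bidirectional fitting relative to DMSO, using ELISA-measured E-selectin in a human vascular co-culture (umbilical vein endothelium plus PBMC) sampled 24 h after dosing.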

[20] = BSK_LPS_PGE2: BioMAP Diversity Plus: LPS Assay for Prostaglandin E2 (PGE2) Biomarker Activity (AID 2283082); settings: primary human HUVEC with PBMC; actives raise or lower the signal
Summary of the method: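 ELISA read-out of PGE2 from human umbilical vein endothelial cells co-cultured with peripheral blood mononuclear cells under LPS, 24 h post-dose. Gain or loss of signal scored relative to DMSO baseline.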

Measured: AC50

Chain of E-selectin (Homo sapiens) (P16581 whole entry, looked up): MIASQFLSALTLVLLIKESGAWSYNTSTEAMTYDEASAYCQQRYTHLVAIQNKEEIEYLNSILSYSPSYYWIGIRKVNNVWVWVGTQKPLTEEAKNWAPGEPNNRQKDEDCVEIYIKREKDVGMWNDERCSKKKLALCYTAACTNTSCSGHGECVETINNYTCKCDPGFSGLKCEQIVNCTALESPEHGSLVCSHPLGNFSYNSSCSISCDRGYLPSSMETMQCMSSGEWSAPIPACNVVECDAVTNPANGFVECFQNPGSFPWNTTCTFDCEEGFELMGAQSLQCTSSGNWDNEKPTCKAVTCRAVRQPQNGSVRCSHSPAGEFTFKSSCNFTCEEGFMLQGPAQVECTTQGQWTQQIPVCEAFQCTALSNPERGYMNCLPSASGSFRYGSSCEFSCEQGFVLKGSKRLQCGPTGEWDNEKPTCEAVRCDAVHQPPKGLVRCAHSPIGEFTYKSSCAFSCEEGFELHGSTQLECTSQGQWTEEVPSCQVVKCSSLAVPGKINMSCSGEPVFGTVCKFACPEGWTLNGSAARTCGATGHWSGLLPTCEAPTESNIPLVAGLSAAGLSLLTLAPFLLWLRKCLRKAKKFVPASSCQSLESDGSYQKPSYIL
Chain of Tumor necrosis factor (Homo sapiens) (P01375 whole entry, looked up): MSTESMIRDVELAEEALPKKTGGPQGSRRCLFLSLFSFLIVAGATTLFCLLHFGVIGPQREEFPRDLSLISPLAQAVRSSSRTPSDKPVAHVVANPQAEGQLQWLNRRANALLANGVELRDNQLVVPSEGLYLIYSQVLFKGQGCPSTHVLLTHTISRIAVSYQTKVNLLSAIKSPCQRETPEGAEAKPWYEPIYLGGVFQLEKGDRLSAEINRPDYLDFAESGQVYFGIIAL

Nc1nc(Cl)nc2c1ncn2[C@H]1C[C@H](O)[C@@H](CO)O1
inactive: [1] | [2] | [3] | [4] | [6] | [14] | [15]
active: [5] 2.29 µM | [7] 0.628 µM | [8] 0.814 µM | [9] 1.68 µM | [10] 0.659 µM | [11] 1.08 µM | [12] 3.37 µM | [13] 5.4 µM | [16] 1.6 µM | [17] 4.31 µM | [18] 3.09 µM | [19] 9.32 µM

CCc1cc(C2=C(C(=O)O)N(c3ccccc3C(F)(F)F)S(=O)(=O)c3ccccc32)cc2c1OCO2
active: [15] 19.8 µM | [17] 11.1 µM
not listed: [14] | [20]
inactive: all other assays above

CSc1ccc(Oc2ccc(S(N)(=O)=O)cc2CN(C)C)cc1C
not listed: [14] | [20]
inactive: all other assays above

NCCOCCOCCN
not listed: [20]
inactive: all other assays above

COC(=O)CCCC(=O)OC
not listed: [20]
inactive: all other assays above

CN(C)CCCN1c2ccccc2Sc2ccc(Cl)cc21
inactive: [2] | [6] | [20] | [12]
active: [1] 33.2 µM | [3] 31.6 µM | [4] 30.3 µM | [5] 25.3 µM | [7] 23.9 µM | [8] 24.9 µM | [10] 26 µM | [11] 30.1 µM | [13] 27.8 µM | [14] 29.9 µM | [15] 28.8 µM | [16] 29.5 µM | [17] 28.6 µM | [19] 27.7 µM

CCCC[C@H]1CN(CC2CCOCC2)C(=O)OC12CCN(C1(C)CCN(C(=O)c3c(C)ncnc3C)CC1)CC2
not listed: [14] | [20]
inactive: all other assays above

O=C(O)CN(CC(=O)O)CC(=O)O
not listed: [20]
inactive: all other assays above
